22 molecules from PubChem BioAssay (NCATS) can be followed below.

Assay [1] concerns the target Guanine nucleotide-binding protein G(i) subunit alpha-1 (Homo sapiens) (UniProt P63096). Nature of the assay: qHTS Assay for Inhibitors of RGS12 GoLoco Motif Activity (Green Fluorophore) (AID 879).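 Note: negative values mean loss of peptide binding seen as reduced polarization.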 The method in brief:
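Fluorescence polarization assay: 50 nM Gαi1 with 10 nM FITC-labeled RGS12 GoLoco peptide in 10 mM Tris pH 7.5, 150 mM NaCl, 0.1 mM GDP, 0.05% NP40, 10 min at room temperature with compound.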
For orientation: In qHTS, concentration-response curves come from the screen itself.

For assay [2], the target named is Cytochrome P450 3A4 (Homo sapiens) (UniProt P08684). Nature of the assay: qHTS Assay for Inhibitors and Substrates of Cytochrome P450 3A4 (AID 884). Note: nearly all actives have a fitted effect of over 50% in size. Note: potency is the fitted concentration of half-maximal effect. The method in brief:
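20 nM human CYP3A4 with 25 uM Luciferin-PPXE (at KM) in 200 mM KPO4, preincubated 10 min with compound; NADPH regeneration started a 60 min RT reaction. Luciferin detected by luminescence, normalized to 57 uM ketoconazole as full inhibition.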

Assay [3] addresses Cytochrome P450 2C19 (Homo sapiens) (UniProt P33261). Nature of the assay: qHTS Assay for Inhibitors and Substrates of Cytochrome P450 2C19 (AID 899). Note: nearly all actives have a fitted effect of over 60% in size. The method in brief:
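Reactions contain 5nM enzyme, 10uM Luciferin-H EGE (KM) and 50mM KPO4; compound preincubates 10 min at 37C, NADPH regeneration starts turnover for 60 min. Luminescence after detection reagent gives activity.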

Assay [4] is described as follows: Confirmation and Secondary Assay for Modulators of Hemoglobin Beta Chain Splicing at IVS2 705 locus (AID 930).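 Note: HeLa cells stably expressing the EGFP-705 splicing reporter; GFP fluorescence per well restored by corrected splicing of the IVS2-705 intron in EGFP; series mostly up to about 46 µM.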 The method in brief:
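Stable HeLa line with EGFP disrupted by mutant beta-globin intron 2 (705). Overnight attachment, then 2 days of compound at 37C, 5% CO2. Signal: peak GFP intensity summed over objects 5-250 µm.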

Assay [5] addresses Muscarinic acetylcholine receptor M1 (Rattus norvegicus) (UniProt P08482). Briefly: qHTS Assay for Antagonists of Acetylcholine Muscarinic M1 Receptor: Kinetic Measurement of Intracellular Calcium Response (AID 943). Note: nearly all actives have a fitted effect of over 75% in size. Note: potency is the fitted concentration of half-maximal effect. The method in brief: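 CHO cells stably expressing rat M1 were loaded with no-wash Fluo-4 dye for 1 h at 37C, pre-incubated 10 min with compound, then challenged with EC80 carbachol (100 nM final); kinetic calcium read 4 min, peak/basal ratio.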

The target is the same in assay [6]. Briefly: qHTS Assay for Antagonists of Acetylcholine Muscarinic M1 Receptor: Measurement of IP-One Response (AID 944). Note: nearly all actives have a fitted effect of over 75% in size. Note: potency is the fitted concentration of half-maximal effect. The method in brief:
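CHO cells expressing rat M1 receptor, recovered overnight, were pre-incubated 10 min with compound, then stimulated 30 min with carbachol at EC80 (200 nM) in LiCl-containing buffer, pH 7.4. IP1 accumulation was read by HTRF (620/665 nm).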

The target of assay [7] is Pyruvate kinase (Leishmania mexicana) (UniProt Q27686). Nature of the assay: qHTS Validation Assay for Inhibitors of Leishmania Mexicana Pyruvate Kinase (AID 945). The method in brief:
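Mutant LmPYK (E451W), 0.2 nM, plus 0.5 mM PEP and 0.1 mM ADP in 50 mM imidazole pH 7.2 containing 0.01% Tween 20 and 0.05% BSA. Incubated 1 h at room temperature; luminescence via PKLight, normalized to DMSO.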

The target of assay [8] is Cytochrome P450 3A4 (Homo sapiens) (UniProt P08684). Briefly: qHTS Assay for Activators of Cytochrome P450 3A4 (AID 885). Note: nearly all actives have a fitted effect of over 65% in size. The method in brief:
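Signal was normalized against complete inhibition by 57 uM ketoconazole. The reaction used 20nM CYP3A4 with 25uM Luciferin-PPXE, 10-min compound preincubation and a 60-min NADPH-supported step at RT.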

The target in assay [9] is Cytochrome P450 2D6 (Homo sapiens) (UniProt P10635). Briefly: qHTS Assay for Inhibitors and Substrates of Cytochrome P450 2D6 (AID 891). Note: potency is the fitted concentration of half-maximal effect; nearly all actives have a fitted effect of over 60% in size. A digest of the protocol: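 Human CYP2D6 (5 nM) with 30 uM Luciferin-ME EGE (at Km) in 100 mM KPO4, compound preincubated 10 min, then NADPH regeneration system for 60 min at room temperature. Luciferin read by luminescence; normalized to 1.43 uM quinidine.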
Cytochrome P450 2D6 (Homo sapiens), sequence (P10635 whole entry, looked up): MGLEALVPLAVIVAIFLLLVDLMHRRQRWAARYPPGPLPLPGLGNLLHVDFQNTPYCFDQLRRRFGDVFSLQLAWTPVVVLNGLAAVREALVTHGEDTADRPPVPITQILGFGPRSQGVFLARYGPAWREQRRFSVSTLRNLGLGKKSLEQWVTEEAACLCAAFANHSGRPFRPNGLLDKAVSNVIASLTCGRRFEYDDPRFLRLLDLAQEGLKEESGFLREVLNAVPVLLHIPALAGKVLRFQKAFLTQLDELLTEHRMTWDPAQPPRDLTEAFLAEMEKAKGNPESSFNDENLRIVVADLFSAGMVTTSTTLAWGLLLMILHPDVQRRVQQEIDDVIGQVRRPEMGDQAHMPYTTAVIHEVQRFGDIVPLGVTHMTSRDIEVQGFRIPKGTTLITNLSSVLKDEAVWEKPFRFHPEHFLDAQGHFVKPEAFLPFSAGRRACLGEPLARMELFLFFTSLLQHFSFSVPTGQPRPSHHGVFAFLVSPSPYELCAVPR

The nature of assay [10]: Confirmation and Secondary Assay for Modulators of Hemoglobin Beta Chain Splicing at IVS2 654 locus (AID 910).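 Note: HeLa cells stably carrying EGFP split by mutant beta-globin IVS2-654 intron; per-well total GFP intensity by laser scanning cytometry after 2-day treatment.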 A digest of the protocol: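 Readout: per-well total peak green fluorescence (488 nm ex, 500–520 nm em) from objects 5–250 µm, reflecting correct splicing of an EGFP-654 reporter. Compounds were applied for 2 days at 37 °C to overnight-plated HeLa EGFP-654 cells; controls were DMSO and 500 nM IVS2-654 PNA.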

The target of assay [11] is Cytochrome P450 2C9 (Homo sapiens) (UniProt P11712). Nature of the assay: qHTS Assay for Inhibitors and Substrates of Cytochrome P450 2C9 (AID 883). Note: nearly all actives have a fitted effect of over 60% in size. Note: potency is the fitted concentration of half-maximal effect. A digest of the protocol: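 Turnover of Luciferin-H (100uM, KM) by 10nM human CYP2C9 was measured over 60 min at 37C with NADPH regeneration; inhibitors and some substrates reduce luminescence. Data normalized to sulphaphenazole 57uM.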
Cytochrome P450 2C9 (Homo sapiens), sequence (P11712 whole entry, looked up): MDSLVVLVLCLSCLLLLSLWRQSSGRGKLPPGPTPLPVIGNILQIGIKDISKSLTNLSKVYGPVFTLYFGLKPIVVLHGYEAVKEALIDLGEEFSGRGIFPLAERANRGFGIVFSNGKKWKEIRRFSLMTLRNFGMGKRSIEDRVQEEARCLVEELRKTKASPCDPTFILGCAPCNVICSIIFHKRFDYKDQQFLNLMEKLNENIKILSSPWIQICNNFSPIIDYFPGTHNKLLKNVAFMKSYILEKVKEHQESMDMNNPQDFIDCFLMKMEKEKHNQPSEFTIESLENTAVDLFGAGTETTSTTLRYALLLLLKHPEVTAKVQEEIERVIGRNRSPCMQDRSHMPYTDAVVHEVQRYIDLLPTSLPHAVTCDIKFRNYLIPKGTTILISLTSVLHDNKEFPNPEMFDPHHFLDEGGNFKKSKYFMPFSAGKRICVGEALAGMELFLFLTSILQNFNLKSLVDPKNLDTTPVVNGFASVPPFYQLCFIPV

A short description of assay [12]: qHTS Assay for Identification of Small Molecule Antagonists for NFkB Signaling Pathway (AID 895; active = well fitted inhibition curve with a large enough effect in the signal ratio, with a control signal flat, not every such curve was filed as active; the % refers to the signal ratio). The method in brief: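 Beta-lactamase reporter read-out (460 and 530 nm emission ratio, 405 nm excitation, 2 hrs substrate loading RT) after 5 hr stimulation with 10 pM TNF alpha in compound-treated NFkB-bla ME-180 cells in low-serum medium.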
A short description of assay [13]: qHTS Assay for Identification of Small Molecule Antagonists for Thrombopoietin (TPO) Signaling Pathway (AID 918). Note: potency is the fitted concentration of half-maximal effect; nearly all actives have a fitted effect of over 60% in size. As to conditions: TPO-dependent cell signaling reporter, antagonist mode. The method in brief:
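Murine Ba/F3 cells stably expressing human TPO receptor and a Glycoprotein IIb promoter–luciferase reporter were IL-3-starved overnight, treated with compounds plus TPO (26 pM final, its EC50) for 24 hrs at 37 C, then read by luminescence.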

A number with no mark means an inactive call. Records with an inconclusive call do not appear. The source made the active and inactive calls. Unless noted, calls come from the whole dose curve; as a rule, active = well fitted curve in the direction sought with a large enough effect; inconclusive = small, poorly fitted or top-dose-only effect, or another doubt; inactive = no such curve, though single readings can be large; an effect the other way counts as inactive or inconclusive.

Cytochrome P450 2C19 (Homo sapiens), sequence (P33261 whole entry, looked up): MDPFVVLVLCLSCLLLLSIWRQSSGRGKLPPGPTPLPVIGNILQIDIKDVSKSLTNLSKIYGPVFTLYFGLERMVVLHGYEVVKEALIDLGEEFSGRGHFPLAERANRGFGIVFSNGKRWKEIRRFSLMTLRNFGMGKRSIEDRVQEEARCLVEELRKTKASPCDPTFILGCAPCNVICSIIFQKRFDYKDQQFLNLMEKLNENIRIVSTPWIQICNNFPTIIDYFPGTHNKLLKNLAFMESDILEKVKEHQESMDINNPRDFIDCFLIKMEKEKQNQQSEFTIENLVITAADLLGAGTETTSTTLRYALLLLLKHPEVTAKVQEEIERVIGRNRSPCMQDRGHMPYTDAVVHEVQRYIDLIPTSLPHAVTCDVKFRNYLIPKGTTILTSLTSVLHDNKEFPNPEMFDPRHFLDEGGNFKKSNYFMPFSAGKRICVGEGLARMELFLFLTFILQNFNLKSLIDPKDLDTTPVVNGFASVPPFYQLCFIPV
Muscarinic acetylcholine receptor M1 (Rattus norvegicus), sequence (P08482 whole entry, looked up): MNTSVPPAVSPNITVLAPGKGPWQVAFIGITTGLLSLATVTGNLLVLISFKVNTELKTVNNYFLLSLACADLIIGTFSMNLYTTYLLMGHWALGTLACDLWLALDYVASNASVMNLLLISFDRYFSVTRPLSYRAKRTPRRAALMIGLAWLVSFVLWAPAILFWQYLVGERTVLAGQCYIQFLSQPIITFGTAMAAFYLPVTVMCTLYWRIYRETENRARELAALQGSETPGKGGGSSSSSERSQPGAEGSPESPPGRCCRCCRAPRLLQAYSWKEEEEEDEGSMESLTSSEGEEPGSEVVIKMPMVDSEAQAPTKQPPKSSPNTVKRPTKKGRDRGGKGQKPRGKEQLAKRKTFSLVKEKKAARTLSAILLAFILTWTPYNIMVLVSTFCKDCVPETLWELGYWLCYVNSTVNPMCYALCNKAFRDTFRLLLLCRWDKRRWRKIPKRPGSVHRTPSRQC
Cytochrome P450 3A4 (Homo sapiens), sequence (P08684 whole entry, looked up): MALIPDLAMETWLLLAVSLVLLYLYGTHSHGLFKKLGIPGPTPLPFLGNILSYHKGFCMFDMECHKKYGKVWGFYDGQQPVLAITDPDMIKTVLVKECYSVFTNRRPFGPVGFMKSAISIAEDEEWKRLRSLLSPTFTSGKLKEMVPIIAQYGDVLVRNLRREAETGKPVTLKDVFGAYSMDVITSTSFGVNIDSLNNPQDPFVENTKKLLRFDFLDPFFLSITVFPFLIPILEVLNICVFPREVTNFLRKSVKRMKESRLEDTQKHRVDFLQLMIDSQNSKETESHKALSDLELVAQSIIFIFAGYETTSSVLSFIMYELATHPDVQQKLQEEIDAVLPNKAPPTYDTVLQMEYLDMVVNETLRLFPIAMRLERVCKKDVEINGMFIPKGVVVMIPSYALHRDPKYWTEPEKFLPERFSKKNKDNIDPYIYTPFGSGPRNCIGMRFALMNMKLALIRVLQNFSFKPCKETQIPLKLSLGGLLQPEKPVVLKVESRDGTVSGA
Pyruvate kinase (Leishmania mexicana), sequence (Q27686 2-499 E452W): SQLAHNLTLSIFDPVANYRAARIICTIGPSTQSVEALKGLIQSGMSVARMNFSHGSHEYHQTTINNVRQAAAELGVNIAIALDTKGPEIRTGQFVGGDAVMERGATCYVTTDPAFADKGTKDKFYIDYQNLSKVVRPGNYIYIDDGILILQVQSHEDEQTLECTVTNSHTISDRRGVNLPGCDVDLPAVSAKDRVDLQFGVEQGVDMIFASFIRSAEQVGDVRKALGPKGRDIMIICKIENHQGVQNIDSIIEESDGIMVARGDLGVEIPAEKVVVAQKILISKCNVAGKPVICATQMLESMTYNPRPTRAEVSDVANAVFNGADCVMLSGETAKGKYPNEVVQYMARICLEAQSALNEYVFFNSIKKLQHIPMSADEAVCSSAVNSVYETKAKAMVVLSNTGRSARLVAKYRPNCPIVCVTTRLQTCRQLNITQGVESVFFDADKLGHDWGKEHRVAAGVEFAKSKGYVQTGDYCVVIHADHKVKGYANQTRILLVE
Guanine nucleotide-binding protein G(i) subunit alpha-1 (Homo sapiens), sequence (P63096 whole entry, looked up): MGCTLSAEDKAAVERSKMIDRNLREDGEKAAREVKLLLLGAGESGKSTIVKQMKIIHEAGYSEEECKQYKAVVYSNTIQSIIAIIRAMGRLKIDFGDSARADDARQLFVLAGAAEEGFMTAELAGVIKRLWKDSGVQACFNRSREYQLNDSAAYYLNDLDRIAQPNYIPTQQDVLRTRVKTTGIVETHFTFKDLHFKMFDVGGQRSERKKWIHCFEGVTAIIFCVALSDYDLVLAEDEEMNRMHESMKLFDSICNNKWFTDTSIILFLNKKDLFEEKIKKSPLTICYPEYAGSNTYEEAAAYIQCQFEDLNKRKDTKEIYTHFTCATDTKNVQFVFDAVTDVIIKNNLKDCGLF

As to `C=Cc1c(C)c2cc3[nH]c(cc4nc(cc5nc(cc1[nH]2)C(C)=C5CCC(=O)O)C(CCC(=O)O)=C4C)c(C)c3C=C`, the outcome in [1] and in assay [7] was inactive. Moreover, the Potency entry in [2], in [3], in assay [4], in [5] and in assay [6] was “inactive” each time.

Regarding `NS(=O)(=O)c1cc2c(cc1Cl)NC(CSCc1ccccc1)=NS2(=O)=O`, the Potency in assay [2] is 25.1 µM (active). Further, the outcome in assay [8] was inactive. Besides, in assay [4], the Potency result is “inactive”.

With `c1ccc2c(CC3=NCCN3)cccc2c1`, the Potency entry in assay [2] and in assay [4] was “inactive” in each case. Besides, in assay [9], the Potency is 7.94 µM (active). The call in assay [10] was inactive.

For `CCN(CC)CCOC(=O)C1(C2CCCCC2)CCCCC1`, the molecule was classed as inactive in assay [1], in assay [8] and in assay [7]. Moreover, in [4], the Potency entry was “inactive”.

For the molecule `Cc1cc(N)c2ccccc2[n+]1CCCCCCCCCC[n+]1c(C)cc(N)c2ccccc21`, the molecule was called inactive in [1], in assay [8] and in [7]. Moreover, in assay [4], the Potency result is “inactive”. Further, the Potency was 1.78 µM (active) in assay [5] and 2.24 µM (active) in assay [6].

Consider `NC(=O)NC(=O)Cc1ccccc1`, for which the Potency entry in [2] and in [4] was “inactive” throughout. Also, the molecule was called inactive in assay [10].

With `O=c1cc[nH]c(=S)[nH]1`, the Potency result in assay [2] and in assay [4] was “inactive” in each case.

Take `C[C@]12CC[C@@H]3c4ccc(O)cc4CC[C@H]3[C@@H]1CCC2=O`: the molecule was called inactive in assay [1] and in assay [7].

On to `O=c1cc(CO)occ1O`, for which the Potency entry in assay [11], in assay [2] and in assay [3] was “inactive” each time.

Consider `CC1=C(CC(=O)O)c2cc(F)ccc2/C1=C\c1ccc(S(C)(=O)=O)cc1`, for which the outcome in assay [1], in assay [8] and in [7] was inactive. Moreover, the Potency result in assay [3] and in assay [6] was “inactive” throughout.

In the case of `CCCn1cnc2c1c(=O)n(CCCCC(C)=O)c(=O)n2C`, the call in [1] and in assay [7] was inactive. Moreover, the Potency result in assay [5] and in [6] was “inactive” each time.

On to `N=c1c[n+](N2CCOCC2)[n-]o1`, for which the result in assay [1] and in assay [7] was inactive. Further, the Potency entry in assay [12] and in assay [6] was “inactive” in each case.

For `CN(C)CC[C@@H](c1ccc(Cl)cc1)c1ccccn1`, the Potency entry in assay [2] and in assay [4] was “inactive” throughout.

Turning to `Cc1c(Cl)cccc1Nc1ccccc1C(=O)O`, the Potency in assay [11] is 3.16 µM (active). Further, the Potency entry in assay [2] and in assay [4] was “inactive” throughout.

For the molecule `O=C(O)c1ccccc1O`, the Potency result in assay [2] and in assay [4] was “inactive” each time.

In the case of `CCCCCCCCCCCCCCCC(=O)NCCO`, the call in assay [1] and in [7] was inactive. In addition, the Potency result in assay [6] is “inactive”.

On to `OCCN1CCN(CCCN2c3ccccc3Sc3ccc(Cl)cc32)CC1`, for which the call in assay [1] and in [7] was inactive. Also, in assay [13], the Potency was 15.8 µM (active). In addition, the Potency result in [4] is “inactive”.

Regarding `c1ccc(CN(CC2=NCCN2)c2ccccc2)cc1`, the Potency result in assay [2] and in [4] was “inactive” each time. Moreover, the Potency in assay [9] was 2.51 µM (active). In addition, the outcome in [10] was inactive.

Regarding `CC(C)NC[C@H](O)c1ccc(O)c(O)c1`, the molecule was called inactive in assay [1] and in assay [7].

As to `CC(CN1c2ccccc2Sc2ccccc21)N(C)C` (stereo not given), the Potency result in assay [2] and in [4] was “inactive” each time. For the same molecule, the result in [10] was inactive.

As for `NC1CCN(c2cccc(Cl)n2)CC1`, the result in assay [1] and in [7] was inactive.

Turning to `O=C1NS(=O)(=O)c2ccccc21`, the Potency entry in assay [2] and in assay [4] was “inactive” each time. The result in assay [10] was inactive.
